This is an account of results in paper PMC7819943, “Rice protein-binding microarrays: a tool to detect cis-acting elements near promoter regions in rice”.

Whole data set: some 39,000 sequences, median “fluorescence intensity (a.u.)” near 4,300, cut for the highest 2% near 39,000. The sample as a whole holds a higher share of the highest values than the screen did.

The experiment deals with T1, OsSMF1 (Oryza sativa, UniProt Q6ZLB0 1-436).
T1 sequence: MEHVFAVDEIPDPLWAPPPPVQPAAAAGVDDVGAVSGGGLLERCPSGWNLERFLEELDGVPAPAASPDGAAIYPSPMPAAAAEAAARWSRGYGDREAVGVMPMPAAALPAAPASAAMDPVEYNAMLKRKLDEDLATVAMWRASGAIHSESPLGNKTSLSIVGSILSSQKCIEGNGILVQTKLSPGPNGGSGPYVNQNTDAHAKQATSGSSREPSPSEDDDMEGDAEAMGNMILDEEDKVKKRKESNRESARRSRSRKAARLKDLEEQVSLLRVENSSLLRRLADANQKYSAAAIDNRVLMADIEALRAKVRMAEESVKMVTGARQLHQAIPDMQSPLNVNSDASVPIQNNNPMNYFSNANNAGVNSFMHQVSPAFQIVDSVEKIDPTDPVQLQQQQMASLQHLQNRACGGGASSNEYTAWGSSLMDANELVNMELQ
Kind of experiment: protein-binding microarray (RPBM); PBS, 2% BSA, 51.3 ng/ul salmon testes DNA, 50 uM zinc acetate, 200 nM TF, 25 C, 1 h; high values mean tight binding. Conditions: protein: recombinant; tags: N-terminal polyhistidine and DsRed monomer fusion (pET32a); chain copies: 2; label: CyDye5-dUTP incorporated in the synthesized complementary strand; 3' TTTTT single-stranded linker to array surface; dsDNA, one strand shown. The method in brief: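 The binding signal is fluorescence intensity per feature, in arbitrary units, read on an Axon 4000B scanner. Polyhistidine- and DsRed-tagged transcription factors (N-terminal fusions) from E. coli BL21-CodonPlus were purified on Ni–NTA and applied at 200 nM for 1 h at 25 °C to a double-stranded, BSA-blocked custom Agilent array in buffer with 50 µM zinc acetate.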
“TTATTGCAAAATAGAAGGATGACGCCACGACGGCCGCTGCCGGAGTCACCTAGTGCAG”: the binding signal is 3330 fluorescence intensity (a.u.).

Take “AATTGCCACGTAAGCGCCATGTCAGTGCCACGTCAAATTACGGAGTCACCTAGTGCAG”: the binding signal is 33800 fluorescence intensity (a.u.).

As for “TGCACCTAGGTGTACATGTCATTGTGTGTTTGTGGTTGGTCGGAGTCACCTAGTGCAG”, the binding signal is 4630 fluorescence intensity (a.u.).

As for “GAGTTGTGACTGTGAGGCACACCAATGGCGGCCCATGGATCGGAGTCACCTAGTGCAG”, the binding signal is 3740 fluorescence intensity (a.u.).

Turning to “CAATTATCCGCAACGTATGGCTAGCTCAACCCTACTGTAACGGAGTCACCTAGTGCAG”, the binding signal is 3270 fluorescence intensity (a.u.).

“TGAGCACCTCATCCACGCGTCATGCATCTGTGTCGGGGCTCGGAGTCACCTAGTGCAG”: the binding signal was 45200 fluorescence intensity (a.u.).

Consider “TCGACCCACCGTCTGCCACGTCAGCTTGCCGCCCACCAATCGGAGTCACCTAGTGCAG”, for which the binding signal is 28900 fluorescence intensity (a.u.).

On to “TTGCCACGTAATCGCTACGTCAATGCCACGTGGGACGGAGCGGAGTCACCTAGTGCAG”, for which the binding signal was 43800 fluorescence intensity (a.u.).

Consider “AAGCTTTGCATTTGGGCGCTGGGCATGTCAGCGTCCGGTTCGGAGTCACCTAGTGCAG”, for which the binding signal is 4440 fluorescence intensity (a.u.).

Turning to “TGATTAAAGTATTCTTATTTCTCTTTTGAGCAATATCTAACGGAGTCACCTAGTGCAG”, the binding signal is 21900 fluorescence intensity (a.u.).

Regarding “TTGTTGAACTATAGGGTAGATGTGATATGTAAGAATTGCCCGGAGTCACCTAGTGCAG”, the binding signal was 3280 fluorescence intensity (a.u.).

“CCAAACCCCACGCACGCCGCGTCGCCGCCTCCTCCTCTCCCGGAGTCACCTAGTGCAG”: the binding signal is 3670 fluorescence intensity (a.u.).

Take “GTATCCATATATCCGATATGACACGCCAAAACTTTACACCCGGAGTCACCTAGTGCAG”: the binding signal is 4870 fluorescence intensity (a.u.).

“CATAAATGAGATCCAGTGACGGCATGAGCATGTCCCAATTCGGAGTCACCTAGTGCAG”: the binding signal is 24900 fluorescence intensity (a.u.).

With “GAGACCGTTCTGAATTTCTGAGACTGATACATATTTGATGCGGAGTCACCTAGTGCAG”, the binding signal was 40300 fluorescence intensity (a.u.).

Take “CCGAGAGAAAGAGAGCAAGAGAGAGAGACGGGCTCAAGAGCGGAGTCACCTAGTGCAG”: the binding signal was 4560 fluorescence intensity (a.u.).

Regarding “AATTCCTCTCTCTCTCTCCCCTCCCATGGCGTCACTGTCGCGGAGTCACCTAGTGCAG”, the binding signal is 6120 fluorescence intensity (a.u.).

With “TTCTTTCATCAATTACTAGGCCTAGATGGGTAATTTTGGTCGGAGTCACCTAGTGCAG”, the binding signal was 3200 fluorescence intensity (a.u.).

“TCTTCCCGCTCGCCACGTCAGCGCCATGTGAGCAAAACTACGGAGTCACCTAGTGCAG”: the binding signal is 15500 fluorescence intensity (a.u.).

In the case of “AAAGGAAAGGCGCGTCACGGCGTCAGACGAGACGACGACGCGGAGTCACCTAGTGCAG”, the binding signal is 3340 fluorescence intensity (a.u.).

As to “ATTCACTGATAATAGAGACCCACACGTTAGTATTGGAGTACGGAGTCACCTAGTGCAG”, the binding signal was 3140 fluorescence intensity (a.u.).

On to “GTTTAGATGGTGGTTTTGGCTGACGTGTCACCTACGTGGCCGGAGTCACCTAGTGCAG”, for which the binding signal was 24200 fluorescence intensity (a.u.).

As for “CATCATCATCTCTTCTCCTCTCTCTCTCTCTTTCCTTTTCCGGAGTCACCTAGTGCAG”, the binding signal is 8580 fluorescence intensity (a.u.).

Consider “AGCGACGAGTAAACAAAGCGCGGCGTAGCATGTGATGTGGCGGAGTCACCTAGTGCAG”, for which the binding signal is 4440 fluorescence intensity (a.u.).

For the sequence “ATTTTATTGGGATCAAATTACCACGTAGGCGCCACGTCAACGGAGTCACCTAGTGCAG”, the binding signal was 20900 fluorescence intensity (a.u.).

With “TTACAGGTGTTGTCATTTTATGTGACCGGTCAGACCGGGCCGGAGTCACCTAGTGCAG”, the binding signal was 4510 fluorescence intensity (a.u.).

Consider “AAAGGACGGACAGTTTCCTGCGCAAATTCCACGTTCCACCCGGAGTCACCTAGTGCAG”, for which the binding signal is 3460 fluorescence intensity (a.u.).

With “TGCCCACGCCGCGCCGCCGCCTCCTCCTCCTCCTCCTCCTCGGAGTCACCTAGTGCAG”, the binding signal was 46900 fluorescence intensity (a.u.).

As to “TTCGAGCAACTCTACCTGGATCCAGACCAACCCCAGTAGACGGAGTCACCTAGTGCAG”, the binding signal was 50400 fluorescence intensity (a.u.).

Turning to “ATAGCATCCTGTACACTCAAGTCATCCCTGACACACACACCGGAGTCACCTAGTGCAG”, the binding signal is 3850 fluorescence intensity (a.u.).

With “CATTGGTGGCGTAATGTGGTTGTTAGTGATTTGTTGCACCCGGAGTCACCTAGTGCAG”, the binding signal was 3460 fluorescence intensity (a.u.).

Consider “TTTGCATGCTTCATTACCACCTTCATCCACGTTGAAAGTACGGAGTCACCTAGTGCAG”, for which the binding signal was 4160 fluorescence intensity (a.u.).

Regarding “ATGTCTTAAGCAAGTTTTGACATCCTCATTACAGTGCGGCCGGAGTCACCTAGTGCAG”, the binding signal was 3390 fluorescence intensity (a.u.).

Take “CTCATCGTCCTCCACGTGTCCACCCATACACGTGTCGCCACGGAGTCACCTAGTGCAG”: the binding signal was 29800 fluorescence intensity (a.u.).

For “ATTTAATAAAACTTATTTGGTGTTGTAAATGTTGCTAAATCGGAGTCACCTAGTGCAG”, the binding signal is 26700 fluorescence intensity (a.u.).

For the sequence “ACCATCCGAGCTGTCAAGATCCGACGTGGGTTGTGAAGGCCGGAGTCACCTAGTGCAG”, the binding signal is 8700 fluorescence intensity (a.u.).

For the sequence “GAGAGAGAGAGAGGGATTTCCCCTTGGCTCCGCGTCGATACGGAGTCACCTAGTGCAG”, the binding signal was 3520 fluorescence intensity (a.u.).

For “TCCCGCTCACCACCACGCCACGTCACCGATCCGCGCAACCCGGAGTCACCTAGTGCAG”, the binding signal is 22400 fluorescence intensity (a.u.).

In the case of “AATTACCACCCTAACTCAATTAGAAGCGGTTTTCAGCCTACGGAGTCACCTAGTGCAG”, the binding signal is 52400 fluorescence intensity (a.u.).

In the case of “CGCATTGAGCCATTTACACTACACACACAGCCCCAGATTCCGGAGTCACCTAGTGCAG”, the binding signal is 3420 fluorescence intensity (a.u.).

Regarding “AAGTTATAACCCACTACATACAAAGATACCACGTCATCATCGGAGTCACCTAGTGCAG”, the binding signal is 15900 fluorescence intensity (a.u.).

Regarding “AGTCCAAGAGCGTGACGCATGTTCGGTACCACGCGCACAACGGAGTCACCTAGTGCAG”, the binding signal was 4740 fluorescence intensity (a.u.).
